HT1080 IDH1KD tx: HT-1080 IDH1 knockdown cell toxicity (counter line); HT-1080 IDH1 knockdown viability, ATP luminescence, 48 h; Potency, µM (series often up to 46.1 µM), without a hit: top-dose activity, negative = toxicity, most hits filed as cytotoxic; hit rate 2% among 360,000;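 note: potency is the fitted concentration of half-maximal effect; 0% = DMSO wells and -100% = cell-free medium wells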
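In this qHTS, HT-1080 cells depleted of IDH1 are exposed for 48 h at 37 °C to compound titrations. Toxicity is scored from CellTiter-Glo luminescence, with DMSO as full viability and medium alone as none.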
IL-1B inflam inh: inhibitors of inflammasome signaling (IL-1 beta secretion). hit rate 4.7% among 360,000. AID 743279. activity change, % at 57.5 µM. THP-1 LPS/ATP IL-1B secretion, AlphaLISA, 16 h; stronger effect = lower value; in the data active = activity change below about -50%; inconclusive = mostly about -30% to -49%
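Secreted IL-1B measured by AlphaLISA bead assay after 16 h compound exposure of THP-1 cells; compounds (final up to 57.5 uM) added 1 h before LPS (250 ng/mL) and ATP (1.25 mM) stimulation; lower signal means less secretion.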
TDP1 cell CPT: DT40-hTDP1 cell growth loss with CPT | chicken DT40 Tdp1-/-;hTDP1 cells + 20 nM CPT, ATP luminescence, 48 h | Potency, µM (highest dose often 46.2 µM), for inactives: top-dose activity change, negative = growth inhibition, hits mostly inhibitors | hit rate 12% among 420,000 | AID 686979; note: potency is the fitted concentration of half-maximal effect; nearly all actives have a fitted effect of over 55% in size
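Cell growth measured by CellTiter-Glo luminescence after a minimum 48 h, 37 C compound exposure with 20 nM CPT in Tdp1-knockout DT40 cells stably expressing hTDP1, seeded 400/well; qHTS titration format.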
uPA generation: cell surface uPA generation inhibition; AID 540303; Potency, µM (series often up to 38.3 µM), for inactives: at the highest dose activity change, negative = inhibition, most hits filed as inhibitors; hit rate 0.31% among 330,000; cell surface uPA generation assay, qHTS; active = well fitted inhibition curve with a large enough effect; inconclusive = small, poorly fitted or top-dose-only effect; inactive = no such curve, though single readings can be large or run the other way; tested in mouse RAW 264.7 cells; note: potency is the fitted concentration of half-maximal effect; nearly all actives have a fitted effect of over 55% in size
DT40 TDP1 no CPT: qHTS for Inhibitors of human tyrosyl-DNA phosphodiesterase 1 (TDP1): qHTS in cells in absence of CPT; Potency, µM (highest dose often 46.2 µM), for the others: top-dose activity change, negative = growth inhibition, hits mostly inhibitors; DT40 Tdp1-/- hTDP1 cells, no CPT, ATP luminescence, 48 h; AID 686978, 2013; hit rate 15% among 420,000; note: potency is the fitted concentration of half-maximal effect; nearly all actives have a fitted effect of over 55% in size
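Seeded 400 DT40-hTDP1 cells/well (vehicle DMSO, no 20 nM CPT); pinned compounds; ≥48 hr at 37 °C; CellTiter-Glo luminescence as viability measure.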
HT1080NT lethal: kills 2HG-producing HT-1080-NT fibrosarcoma cells; HT-1080-NT fibrosarcoma viability, CellTiter-Glo ATP luminescence, 48 h; Potency, µM (titrated, usually from 46.1 µM), for inactives: top-dose activity, negative = less viability, most hits filed as cytotoxic; hit rate 1.6% among 360,000;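 note: NT is the 2HG producing partner of a matched IDH1 knockdown line; potency is the fitted concentration of half-maximal effect; 0% = DMSO-treated cells and -100% = media-only wells without cells; nearly all actives have a fitted effect of over 55% in size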
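Fibrosarcoma NT cells, 750 per well in 5% FBS RPMI, were exposed to compound for 48 hours. Viability: CellTiter-Glo luminescence.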
* = called active by the depositor; ? = inconclusive; · = no result given. In the library only some 19% were active in any assay of this set; here they are far more common. Unless noted, calls come from the whole dose curve; as a rule, active = well fitted curve in the direction sought with a large enough effect; inconclusive = small, poorly fitted or top-dose-only effect, or another doubt; inactive = no such curve, though single readings can be large; an effect the other way counts as inactive or inconclusive. Unless noted, % is set by controls: 0 for no effect and ±100 for the full control effect.

SMILES | HT1080 IDH1KD tx | IL-1B inflam inh | TDP1 cell CPT | uPA generation | DT40 TDP1 no CPT | HT1080NT lethal
COC(=O)[C@@]12C[C@@H](CC(=O)N3CCCC3)C(=O)N(Cc3ccco3)C1=CCC(C)(C)C2 | 0% | -8 | ? | · | 16µM* | 11%
Cn1cc(S(=O)(=O)N2CCCC2)cc1C(=O)N1CCN(c2cccc(Cl)c2)CC1 | -26% | -12 | ? | ? | ? | ?
CCOC(=O)c1cc(C#N)c(Oc2ccccc2)nc1-c1ccccc1 | -12% | 10 | ? | -2% | ? | -11%
CCCCc1c(Cc2cccc(F)c2)ncn1CCc1ccccc1OC | ? | 0 | ? | · | 13µM* | 16µM*
O=C1Nc2ccc(F)cc2C12OCCO2 | -4% | -8 | -10% | -5% | -19% | -15%
CCOC(=O)c1c(NC(=O)c2ccoc2C)sc2c1CCC2 | -1% | 0 | -9% | · | -20% | -20%
CCc1c(N)nc(N)nc1Nc1ccc(C)c(C)c1 | -23% | -8 | ? | 11% | 15µM* | -15%
O=C(Nc1ccc2oc(-c3ccncc3)nc2c1)c1ccc(F)cc1 | -9% | -7 | -3% | 0% | -20% | -3%
COc1ccc(/C(C)=N/NC(=O)CNC(=O)C(c2ccccc2)c2ccccc2)c(OC)c1 | -7% | -8 | ? | 4% | ? | -1%
COC(=O)c1cc(NC(=O)C(C)c2ccc(CC(C)C)cc2)ccc1O (stereo not drawn) | -30% | -21 | 21µM* | -1% | ? | -11%
Cc1ccccc1CN(CC(=O)Nc1cccc([N+](=O)[O-])c1)S(=O)(=O)c1ccc(Cl)cc1 | -22% | ? | ? | -6% | ? | ?
Cc1ccc(CNC(=O)N2CCN(S(=O)(=O)c3ccccc3)CC2)cc1 | 13% | -8 | 7% | -7% | -8% | 11%
CC12CCC(C(=O)NC3CCCCC3)([C@H](Br)C1=O)C2(C)C (stereo partly drawn) | 14% | 0 | 7% | 11% | 8% | -27%
CSc1nsc2nc(=O)c(/C=C3\C(C)=Nc4ccc(C)cc43)c(N)n12 | ? | 35 | 16µM* | -5% | ? | ?
Cc1noc(Cn2c(=O)c3ccccc3n(CC(=O)Nc3ccc(C(C)C)cc3)c2=O)n1 | · | · | ? | · | 16µM* | ·
O=C(/C=C/c1ccco1)c1ccccc1O | 0% | -10 | -4% | 2% | -27% | -6%
COC(=O)c1c(-c2cc(OC)c(OC)c(OC)c2)c2ccnc(OCc3ncccn3)c2c(=O)n1Cc1ccnc(C)c1 | · | · | 23% | · | -1% | ·
Cc1ccc(C)c(CN2CCC(CNC(=O)C(CC(C)C)N3Cc4ccccc4C3=O)CC2)c1 (stereo not drawn) | · | · | ? | · | 12µM* | ·
O=C(c1cc2cc3ccc(Cl)cc3nc2o1)N1CCN(Cc2ccc3c(c2)OCO3)CC1 | 10% | -4 | -4% | 5% | -21% | 23%
CCN(CC)S(=O)(=O)c1ccc(C(=O)Nc2nnc(-c3ccco3)o2)cc1 | ? | 26 | ? | ? | 23µM* | -26%
Cc1ccc(N(C(=O)CNC(=O)c2ccco2)C(C(=O)NC2CCCC2)c2cccnc2)c(C)c1 (stereo not drawn) | 16% | 9 | 8% | -1% | -4% | 20%
O=C(NNC(=O)c1ccncc1)Nc1cc(Cl)ccc1Cl | -1% | 18 | 9% | 5% | -13% | -2%
Cc1ccccc1Nc1c(-c2cccc(N(C)C)c2)nc2ccc(Br)cn12 | · | · | 13µM* | · | 23µM* | ·
COCCn1c(COc2cccc(OC)c2)nnc1SCC(=O)NC1CCCC1 | 8% | -15 | 0% | -2% | 6% | 9%
CC1(Cc2cc(Cl)ccc2C(F)(F)F)C(=O)Nc2c(Cl)cccc21 (stereo not drawn) | ? | 18 | ? | · | 13µM* | ?
SMILES | HT1080 IDH1KD tx | IL-1B inflam inh | TDP1 cell CPT | uPA generation | DT40 TDP1 no CPT | HT1080NT lethal
O=C(NCCCN1CCN(c2ccc(F)cc2)CC1)C1CCCN(c2ncnc3c2nc2n3CCCCC2)C1 (stereo not drawn) | -6% | ? | ? | -14% | 8.2µM* | -7%
COc1c(F)c(F)c(C(=O)Nc2ccc3oc(-c4ccncc4)nc3c2)c(F)c1F | 17% | 0 | -10% | 6% | -18% | 21%
CC(C)NC(=O)C1(C)CCCCN1Cc1ccc(OCc2ccccc2)cc1 (stereo not drawn) | ? | 2 | 2.3µM* | · | 1.6µM* | ?
CCCNC(=O)C1(C)CCN(C(=O)COc2ccc(C(C)(C)C)cc2)C1 (stereo not drawn) | 9% | 0 | -19% | · | -27% | -2%
CCCCN(C(=O)c1cccc2c(=O)c(C)c(-c3ccccc3)oc12)c1ccccc1 | ? | 0 | 16µM* | -18% | 8.2µM* | -22%
CN(Cc1ccccc1)C(=O)c1cc(-c2cccc(Cl)c2)on1 | · | · | 23µM* | · | ? | ·
CCOC(=O)[C@]12CCC=C1N(Cc1ccc(Cl)cc1Cl)C(=O)[C@H](CC(=O)NCCCOC)C2 | 1% | -16 | ? | · | 16µM* | -2%
COCC(C)n1c(SCC(=O)Nc2sccc2C(N)=O)nc2ccccc2c1=O (stereo not drawn) | -1% | -4 | 21µM* | 6% | 7.3µM* | -12%
COc1ccc2c(c1)CC(C(=O)N1CCC(C(N)=O)CC1)CO2 (stereo not drawn) | · | · | -9% | · | -15% | ·
O=C(Nc1ccc2[nH]c3c(c2c1)CCCC3)c1ccco1 | -21% | -6 | ? | -6% | 21µM* | -16%
Cc1ccccc1-c1nc(CN2CCCC(C(=O)NCCCN3CCOCC3)C2)c(C)o1 (stereo not drawn) | -2% | -23 | 3% | 2% | ? | -26%
Cc1cc(-c2ccccc2)nc(N/N=C/c2ccc(N(C)C)cc2)n1 | 9% | -20 | ? | -22% | 15µM* | -18%
O=C(NC1CC1)C1CCN(S(=O)(=O)c2ccc(Cl)c([N+](=O)[O-])c2)CC1 | ? | -97* | -22% | ? | ? | ?
O=C(NCCOc1ccc(Cl)cc1)c1ccc2c(c1)OCCO2 | -4% | -9 | -3% | 2% | -28% | -1%
